# Reference: PubChem BioAssay AID2515 (National Center for Advancing Translational Sciences (NCATS), 2010)
# Results filed as inconclusive are left out. Active and inactive are the calls of the source. Calls come from the whole dose curve; as a rule, active = well fitted inhibition curve with a large enough effect; inconclusive = small, poorly fitted or top-dose-only effect; inactive = flat fitted curve, though single readings scatter.
# Target: Luciferin 4-monooxygenase (Photinus pyralis) (UniProt P08659)
# Sequence (P08659 whole entry, looked up, canonical isoform): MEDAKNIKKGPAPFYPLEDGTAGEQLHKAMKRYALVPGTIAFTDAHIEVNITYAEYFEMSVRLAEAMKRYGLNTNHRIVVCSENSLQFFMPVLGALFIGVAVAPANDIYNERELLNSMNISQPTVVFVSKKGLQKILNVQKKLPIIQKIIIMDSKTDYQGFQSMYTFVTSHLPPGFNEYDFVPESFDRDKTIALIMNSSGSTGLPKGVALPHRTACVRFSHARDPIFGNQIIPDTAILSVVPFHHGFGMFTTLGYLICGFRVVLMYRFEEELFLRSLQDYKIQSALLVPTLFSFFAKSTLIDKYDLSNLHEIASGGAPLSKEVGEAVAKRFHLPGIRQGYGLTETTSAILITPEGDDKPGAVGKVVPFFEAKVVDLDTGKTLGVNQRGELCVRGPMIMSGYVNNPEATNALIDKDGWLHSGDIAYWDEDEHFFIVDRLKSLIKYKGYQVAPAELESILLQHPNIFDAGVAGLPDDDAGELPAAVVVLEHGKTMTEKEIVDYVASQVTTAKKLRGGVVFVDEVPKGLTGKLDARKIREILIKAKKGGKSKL
# Assay: Counterscreen Assay for Enhancers of SMN2 Splice Variant Expression: Interaction with Luciferase Reporter for Probe SAR
# Conditions: purified firefly luciferase, luminescence inhibition
# Source text: NIH Chemical Genomics Center [NCGC] NIH Molecular Libraries Probe Production centers Network [MLPCN] MLPCN Grant: R03 MH084179-01 Assay Submitter (PI): Elliot Androphy NCGC Assay Overview: Spinal muscular atrophy (SMA) is caused by insufficient levels of the survival motor neuron protein SMN. The SMN locus on chromosome 5q13 contains two inverted copies of SMN called SMN1 and SMN2 which are 99% identical at the amino acid level. SMN1 is a fully functional protein and SMN2 skips exon 7 90% of the time. Skipping of exon 7 produces non-functional protein product. 10% of the SMN2 protein includes exon 7 and is fully functional. In the SMA disease state, mutations in the SMN1 locus are the cause of the disease state. […]
# NCGC Assay Protocol Summary: The primary screen utilizes a luciferase reporter gene assay, combining the promoter and splicing based cassettes in tandem with the major portion of the native SMN1 cDNA, and then transfected into HEK293 cells. […] Sequence, Parameter, Value, Description (1) Reagent, 2.5 uL, Enzyme in buffer (note A) (2) Compound, 23 nL, From stock solutions (3) Time, 5 minutes, Room temp (4) Reagent#2.5 ul, Luciferase detection reagent (note B) (5) Detector, 1 sec integrate, Luminescent read on Viewlux (note C) Sigma enzyme (1 mg) considered to be MW 61,000 diluted in 357 ul assay buffer to 50 uM stock. […]
compound,measurement,value
Brc1ccc(-c2csc(N3CCCCC3)n2)cc1,Potency,17.9 µM (active)
